Assay outcomes as filed in PubChem.
Tg IFNy HTS = T. gondii growth inhibition under IFN-gamma; Toxoplasma gondii growth in IFN-gamma-treated host cells; active compounds read low; AID 1259416; activity change, negative = inhibition, % (test concentration not listed); 3.8% of 69,000 active; in the data active = activity change below about -70%, passing the limit was not always enough;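 also: host cells are HeLa cells infected with Toxoplasma gondii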
* hit, by the source's call; i = inactive. This excerpt belongs to a sample that is enriched for hits.

SMILES	Tg IFNy HTS
O=C(NCCc1csc(-c2cccc(F)c2)n1)c1ccc(Br)cc1	-50
O=C(c1nc(-c2cccc(F)c2)n2c1CCCCC2)N1CCN(c2ccccc2)CC1	-12
CC(=O)[C@H]1CC[C@H]2[C@@H]3CC=C4C[C@@H](O)CC[C@]4(C)[C@H]3CC[C@]12C	-74*
CNC(=O)c1cccc2cccc(S(=O)c3cccc4cccc(C(=O)O)c34)c12 (stereo unspecified)	19
Cc1cc(C)n(CCCn2cncc2-c2ccc3c(c2)CC(C)N3C)n1 (stereo unspecified)	1
CN(C)C(=O)C[C@@H]1CC[C@H]2[C@H](COc3ccc(NC(=O)C4CCCCC4)cc3C(=O)N2C)O1	13
CSc1ccccc1OCc1cc(C(=O)N2CCC(c3ccccc3Cl)C2)no1 (stereo unspecified)	184
CCOc1ccc(C2CC(=O)Nc3snc(C)c32)cn1 (stereo unspecified)	13
CC(C)Oc1ccc(-c2noc(-c3c(O)c4ccccc4[nH]c3=O)n2)cc1	48
CCOC(=O)[C@H](CCc1ccccc1)N[C@@H](C)C(=O)N(CC(=O)O)C1Cc2ccccc2C1	0
COc1cccc(Nc2nc(-c3nnc(-c4ccc(C)cc4)o3)nc3ccccc23)c1	95
Cc1ccsc1[C@@H]1CCN(C(=O)c2ccc(-n3cnnc3)cc2)C[C@H]1O	-81*
C[C@@H]1O[C@@H](OC[C@H]2OC(Oc3c(-c4ccc(O)c(O)c4)oc4cc(O)cc(O)c4c3=O)[C@H](O)[C@@H](O)[C@@H]2O)[C@H](O)[C@H](O)[C@H]1O (stereo partly specified)	16
CCOc1ccccc1NC(=O)C(=O)NCCc1sc(-c2ccc(Cl)cc2)nc1C	107
CCCCC1CCC(C(=O)Nc2cc(C)nn2-c2ncnc3c2cnn3-c2ccc(F)cc2)CC1 (stereo unspecified)	29
Cc1ccccc1-c1nc(CN2C(=O)CSc3ccc(S(=O)(=O)N4CCCC4)cc32)c(C)o1	-80*
CC(COc1ccccc1)N(CCCl)Cc1ccccc1 (stereo unspecified)	5
Cc1ccc(NC(=O)c2ccc(CN3CCN(C)CC3)cc2)cc1Nc1nc(-c2cccnc2)cs1	4
CCCC(=O)N1CCc2c([nH]c3ccccc23)C12C(=O)N(C)c1ccccc12 (stereo unspecified)	455
O=C(/C=C/c1ccccc1)NC(=O)c1ccccc1O	-66
COc1ccc(-n2c(C)c3c(OC)cccc(=O)c3c2C)cc1	-6
CC(C)(C)NC(=O)CSc1nnc(NC(=O)Cn2c(=O)sc3ccccc32)s1	19
CC[C@@]1(C2O[C@@H](C3O[C@@](O)(CO)[C@H](C)C[C@@H]3C)C[C@@H]2C)CC[C@H]([C@]2(C)CC[C@]3(C[C@H](O)[C@@H](C)[C@@H]([C@@H](C)[C@@H](OC)[C@H](C)C(=O)O)O3)O2)O1 (stereo partly specified)	-80*
Oc1ccc(COCc2ccccc2)c2cccnc12	-96*
Cn1nc(C(=O)N(Cc2ccccn2)Cc2ccco2)c2c1CCCC2	17
SMILES	Tg IFNy HTS
COc1ccc(OCC2CCN(S(C)(=O)=O)CC2)cc1	24
Cc1cccc(NC(=O)COc2nc(C)nc3ccccc23)c1	-8
COc1ccc(OC)c(Nc2nc(-c3nnc(-c4ccc(C)cc4)o3)nc3ccccc23)c1	-56
COc1ccc(C(=O)N2CCCC3(C2)Nc2cccnc2NC3=NCc2ccccc2)cc1 (stereo unspecified)	2
Cn1c(=O)c(-c2nc(-c3cccs3)no2)c(O)c2ccc(F)cc21	-9
O=C(C[C@H]1CC[C@H]2[C@@H](COC[C@@H](O)CN2C(=O)c2cc(Cl)cc(Cl)c2)O1)N1CCc2ccccc2C1	-41
CCOc1cccc(-c2noc(-c3c(O)c4cc(F)ccc4n(C)c3=O)n2)c1	30
Cc1nc2ccccn2c1CC(=O)N1CCCC(c2ccc(Cc3cccc(F)c3)cn2)C1 (stereo unspecified)	-15
O=C(Cn1ncc2c(N3CCCC3)ncnc21)NCc1ccncc1	-35
CCOC(=O)c1cncc(C#CCOC(=O)Nc2ccc(OC(F)(F)F)cc2)c1	-33
CCc1nc(OCC(=O)Nc2ccc(C(C)C)cc2)c2ccccc2n1	5
O=C(Oc1ccc(Oc2ccccc2)cc1)N1CCC(OC(=O)n2ccnc2)CC1	-97*
Cc1nc(-c2cccc(F)c2)sc1CCNC(=O)C(=O)Nc1cc(F)ccc1F	54
Cc1ccc(S(=O)(=O)N2CCCC3(CCCCC3)C2)cc1	-98*
C[C@@H]1CN([C@@H](C)CO)S(=O)(=O)c2ccc(-c3ccc(F)cc3)cc2O[C@@H]1CN(C)Cc1ccccc1C(=O)O	214
O=C(Nc1ccc2nc(NC(=O)c3ccco3)sc2c1)c1cccnc1	63
Cc1nc(N(C)C/C=C/c2ccccc2)c2cnn(C)c2n1	-23
C[C@@H]1CN([C@@H](C)CO)C(=O)CCCn2nncc2CO[C@H]1CN(C)C(=O)c1cc(-c2ccccc2)on1	93
c1cncc(-c2[nH]c3ncccc3c2CN2CCSCC2)c1	-34
COc1ccc(-n2nc(C(=O)O)nc2C)cc1	24
Cn1ccnc1-c1nccn1Cc1ccccc1-n1cccn1	34
Cc1cc(C)n(-c2nc3ccccc3s2)n1	417
COc1cccc(-n2c(=O)c(C(=O)NC3CCCCCC3)c(O)c3cccnc32)c1	-113*
O=C(NCCc1csc(-c2ccc(Cl)cc2)n1)c1ccccc1C(F)(F)F	63
Cc1noc(C)c1NC(=O)Nc1ccc2c(c1)C(=O)N([C@@H](C)CO)C[C@@H](C)[C@@H](CN(C)S(=O)(=O)c1cccs1)OCCCC[C@H](C)O2	i
SMILES	Tg IFNy HTS
COc1ccc(NC(=O)N2CCC(c3nc(C(=O)N(C)C)c(C)o3)CC2)cc1F	142
COc1ccc(CNC(=O)Cn2ncc3c(N4CCCCC4)ncnc32)cc1	-102*
COc1ccc(OC)c(S(=O)(=O)NCc2nc(-c3ccc(C)cc3)oc2C)c1	-87*
Cc1ccc(-c2cc(O)c3c(c2)CN(CC2CCCN2C)CCO3)s1 (stereo unspecified)	-6
COc1ccc(CN(C)C[C@@H]2OCCCC[C@@H](C)Oc3ccc(NC(=O)C4CCCCC4)cc3C(=O)N([C@@H](C)CO)C[C@H]2C)cc1	-3
C[C@]12C[C@H](O)[C@H]3[C@@H](CCC4=CC(=O)CC[C@@]43C)[C@@H]1CC[C@@H]2C(=O)CO	-13
COc1ccc(-c2nn3c(Cn4nnc5ccccc54)nnc3s2)cc1	7
Cc1oc(C2CCN(C(=O)c3ccc4c(c3)OCO4)CC2)nc1C(=O)N1CCCC1	-23
CCc1ccccc1NC(=O)N1CCc2nc(-c3cccc(OC)c3)sc2C1	30
CC(C)CC(NS(=O)(=O)c1ccc2[nH]c(=O)ccc2c1)C(=O)N1CCOCC1 (stereo unspecified)	66
CCc1nnc(NC(=O)CCN2C[C@@H]3[C@@H]4CC[C@@H](C4)[C@@H]3C2)s1	5
CCOc1nc(Nc2ccc(C(C)C)cc2)nc(NC2CCCCC2)n1	-87*
CCN1c2cc(C)ccc2-n2cccc2C12CCN(S(=O)(=O)c1ccc3c(c1)CCCC3)CC2	-81*
CN(C)CCNC(=O)c1cc2c(s1)CCN2C(=O)C1CC1	2
O=C(c1ccco1)N1CCC2(CC1)COC(COCc1ccncc1)C2 (stereo unspecified)	-6
O=C(O)Cn1ccnc1-c1ccccc1	14
CSc1nccc(-c2ccc(S(C)(=O)=O)cc2)n1	-4
O=C(C[C@H]1COC[C@@H]2CN(Cc3ccc(F)cc3)C[C@@H]12)NCC1CC1	-6
O=C(N/C=C/c1ccsc1)Sc1cc(C(F)(F)F)cc(C(F)(F)F)c1	48
CCc1ccc(S(=O)(=O)N2Cc3c(CN4CCCCC4)nn(C)c3C2)cc1	3
Cc1ccc2c(c1)C(=O)CC1(CCN(CC(=O)Nc3nc4c(s3)CCCC4)CC1)O2	-48
Cc1oc(C2CCN(S(=O)(=O)c3ccc(F)cc3)CC2)nc1C(=O)N1CCCC1	-29
Cc1ccc(-c2nc(CNS(=O)(=O)c3c(C)cc(C)cc3C)c(C)o2)cc1	-23
O=C1CCC2(CCCN(Cc3ccsc3)CC2)N1 (stereo unspecified)	93
Cc1c(C)c(C)c(C(=O)CCc2cccc(NC(=O)C3CCC3)c2)c(C)c1C	-92*
Cc1c(C(=O)Nc2nc3c(s2)CCCC3)oc2ccccc12	-25
